Data as given in PubChem BioAssay (Tox21).
Results filed as inconclusive are left out. Where a call stands in place of a potency, no number is given. Activity calls are given as the source filed them. Calls follow the shape of the dose curve; as a rule, active = well fitted activation curve with a large enough effect in the repeat runs; inconclusive = weak or mixed curves; inactive = no such curve, though single readings can be large or run the other way. Starred links: 1 amine or outer side, 2 acyl side, 3 side chain; linkers in the order of their positions; H or OH if unused. Positions of bridges follow the written chain, without caps; N, C: chain ends. Non-standard residues stand in square brackets, D forms with d. Residues, ends and D or L forms follow the SMILES beside them. *: point of attachment. X5 = NC1=N[C@@H]([C@H](N[*:1])C(=O)[*:2])C[C@H](O)N1; ΔAla(Z-3-ureido) = NC(=O)N/C=C(\N)C(=O)O; β3hOrn = NCCC[C@H](N)CC(=O)*; Orn = NCCC[C@H](N)C(=O)O; Dap = NC[C@H](N)C(=O)O; Mpa = O=C(O)CCS

Test: qHTS assay for small molecules that induce genotoxicity in human embryonic kidney cells expressing luciferase-tagged ATAD5 (AID 651632); also: nearly all actives have a fitted effect of over 15% in size
Details: HEK293T ATAD5-luciferase induction, 16 h; series mostly up to 83.3 µM
In short: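 ATAD5-luc HEK293T, 2,000 cells/well; cpd or DMSO pin-transferred; 16 hr, 37C/5% CO2; Amplite 30 min RT; luminescence.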
With COCC1=C(C(=O)OC(C)OC(=O)OC(C)C)N2C(=O)[C@@H](NC(=O)/C(=N\OC)c3csc(N)n3)[C@H]2SC1 (some centres undefined) the Potency was “inactive”.
With CO[C@@H]1[C@@H](O[C@@H]2O[C@H](C)[C@@H](O[C@H]3C[C@@](C)(O)[C@@H](OC(=O)CC(C)C)[C@H](C)O3)[C@H](N(C)C)[C@H]2O)[C@@H](CC=O)C[C@@H](C)[C@@H](O)/C=C/C=C/C[C@@H](C)OC(=O)C[C@H]1O the Potency was “inactive”.
With CC(=O)O[C@H]1C[C@@H]2CC[C@@H]3[C@H](CC[C@@]4(C)[C@H]3C[C@H](N3CC[N+](C)(C)CC3)[C@@H]4OC(C)=O)[C@@]2(C)C[C@@H]1N1CC[N+](C)(C)CC1 the Potency was “inactive”.
In the case of NCCC[C@H](N)CC(=O)N[C@H]1CNC(=O)[C@H]([C@H]2C[C@H](O)NC(N)=N2)NC(=O)/C(=C/NC(N)=O)NC(=O)[C@H](CO)NC(=O)[C@H](CO)NC1=O (β3hOrn-[Dap]SS[ΔAla(Z-3-ureido)][X5]; lactam 1-C), the Potency is reported as “inactive”.
For CCOc1ccc(C[C@H]2NC(=O)CCSSC[C@@H](C(=O)N3CCC[C@H]3C(=O)N[C@@H](CCCN)C(=O)NCC(N)=O)NC(=O)[C@H](CC(N)=O)NC(=O)[C@H]([C@@H](C)O)NC(=O)[C@H]([C@@H](C)CC)NC2=O)cc1 ([Mpa][dY](Et)ITNCP[Orn]G-NH2; disulfide 1-6), the Potency was “inactive”.
For O=P(O)(O)C(O)(Cc1cnc2ccccn12)P(=O)(O)O, the Potency was “inactive”.
For OCC(O)COc1ccc(Cl)cc1 (centres undefined), the Potency was “inactive”.
For CCCCCCCCCCCCCCCC(=O)OC[C@@H](NC(=O)C(Cl)Cl)[C@H](O)c1ccc([N+](=O)[O-])cc1, the Potency was “inactive”.
For NC(=O)Oc1ccc(Cc2ccccc2)cc1, the Potency was “inactive”.
For CCCC(CCC)C(N)=O, the Potency was “inactive”.
For CC1CC(OC(=O)C(O)c2ccccc2)CC(C)(C)C1 (centres undefined), the Potency was “inactive”.
For OC(CN1CCCCC1)c1cc(-c2ccccc2)on1 (centres undefined), the Potency was “inactive”.
In the case of CCC(c1ccccc1)c1noc(CCN(CC)CC)n1 (centres undefined), the Potency is reported as “inactive”.
With O=S(O)CNc1ccc(S(=O)(=O)c2ccc(NCS(=O)O)cc2)cc1 the Potency was “inactive”.
In the case of C=CCN1CCCC1CNC(=O)c1cc(S(N)(=O)=O)cc(OC)c1OC (centres undefined), the Potency is reported as “inactive”.
With CCCCCCCCCCCCCCCCCC(=O)OCCO the Potency was “inactive”.
In the case of CCCCCCCCCCCCCCCCCCCCCC(=O)Nc1ccn([C@@H]2O[C@H](CO)[C@@H](O)[C@@H]2O)c(=O)n1, the Potency is reported as “inactive”.
With CCCCOC(=O)C(=O)Nc1cccc(-c2nn[nH]n2)c1 the Potency was “inactive”.
For CCOC(=O)[C@H](CCc1ccccc1)N[C@H]1CCCN2CCC[C@@H](C(=O)O)N2C1=O, the Potency was “inactive”.
For CC(C)CN(C[C@@H](O)[C@H](Cc1ccccc1)NC(=O)O[C@@H]1CCOC1)S(=O)(=O)c1ccc(N)cc1, the Potency was “inactive”.
With O.O=C([O-])CC([S-])C(=O)[O-].[Au+].[Na+].[Na+] (centres undefined) the Potency was “inactive”.
In the case of O=P(O)(O)C(Sc1ccc(Cl)cc1)P(=O)(O)O, the Potency is reported as “inactive”.
In the case of O=C(CCCN1CCC(C(=O)c2ccc(F)cc2)CC1)c1ccc(F)cc1, the Potency is reported as “inactive”.
For C[C@H]1C[C@H]2[C@@H]3CCC4=CC(=O)C=C[C@]4(C)[C@@]3(F)[C@@H](O)C[C@]2(C)[C@@]1(O)C(=O)CCl, the Potency was “inactive”.
For CC#CCC(C)[C@H](O)/C=C/[C@@H]1[C@H]2C/C(=C/CCCC(=O)O)C[C@H]2C[C@H]1O (some centres undefined), the Potency was “inactive”.
With NCCC[C@H](N)C(=O)O the Potency was “inactive”.
With CN1[C@@H]2CCC[C@H]1CC(NC(=O)c1nn(C)c3ccccc13)C2 (some centres undefined) the Potency was “inactive”.
For CS(=O)(=O)NC(=O)CCC/C=C\C[C@H]1C(=O)C[C@@H](O)[C@@H]1/C=C/[C@H](O)COc1ccccc1, the Potency was “inactive”.
For OC[C@@H](O)C(O)[C@H](O)CO, the Potency was “inactive”.
With N[C@@H](C(=O)N[C@@H]1C(=O)N2C(C(=O)O)=C(CSc3cn[nH]n3)CS[C@H]12)c1ccc(O)cc1 the Potency was “inactive”.
In the case of CC1(C)S[C@@H]2[C@H](NC(=O)Cc3ccccc3)C(=O)N2[C@H]1C(=O)O, the Potency is reported as “inactive”.
For COC(=O)[C@H]1[C@H]2C[C@@H]3c4[nH]c5cc(OC)ccc5c4CCN3C[C@H]2C[C@@H](OC(=O)/C=C/c2cc(OC)c(OC)c(OC)c2)[C@@H]1OC, the Potency was “inactive”.
With Cn1nnnc1SCC1=C(C(=O)O)N2C(=O)[C@@H](NC(=O)[C@H](OC=O)c3ccccc3)[C@H]2SC1 the Potency was “inactive”.
With CC(C)(C)CC(=O)OCC(=O)[C@@]12OC(C)(C)O[C@@H]1C[C@H]1[C@@H]3CCC4=CC(=O)C=C[C@]4(C)[C@@]3(F)[C@@H](O)C[C@@]12C the Potency was “inactive”.
With COc1ccc2c(=O)c(C)c(-c3ccccc3)oc2c1CN(C)C the Potency was “inactive”.
With CCOC(=O)COc1ccc2c(C)c(CCN(CC)CC)c(=O)oc2c1 the Potency was “inactive”.
With O=C(O)[C@H](CC(=O)N1C[C@H]2CCCC[C@H]2C1)Cc1ccccc1 the Potency was “inactive”.
With C=C1/C(=C\C=C2/CCC[C@]3(C)[C@@H]([C@H](C)OCCC(C)(C)O)CC[C@@H]23)C[C@@H](O)C[C@@H]1O the Potency was “inactive”.
In the case of N=C(N)c1ccc(OCCCOc2ccc(C(=N)N)cc2Br)c(Br)c1, the Potency is reported as “inactive”.
